Measurements published in the supplement of paper PMC10849652.
The full data set covers some 8,800 targets. This sample favours those with a hit. About 0.5% of all pairs of compound and target were hits.

Legend:
Assay in all cases: log2 fold change, soluble protein after heating vs DMSO (PISA); higher = thermal stabilisation; K562 lysate, 10 uM; active = over 0.2 and 3.5 SD of the protein, either way, in both replicates (recomputed)
vemurafenib = compound: CCCS(=O)(=O)Nc1ccc(F)c(C(=O)c2c[nH]c3ncc(-c4ccc(Cl)cc4)cc23)c1F [vemurafenib]
In short: (§1)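 To prepare the extract, K562 pellets were dounce-homogenised in PBS pH 7.4 with 1 mM MgCl2, giving crude material at 1 mg/mL protein. This was treated with 10 μM compound for 30 min, then heated in aliquots for 3 min over 48°C-58°C before pooling and addition of NP-40 to 0.5% at 4°C. Centrifugation at 21,000xg for 90 min left soluble protein in the supernatant, which TMTpro 16plex LC-MS/MS quantified with equalised channel sums. Results are log-two fold changes in thermal stability compared with solvent controls, from duplicates.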

[1] = compound: CCCS(=O)(=O)Nc1ccc(F)c(C(=O)c2c[nH]c3ncc(Cl)cc23)c1F
In short: as §1

barasertib = compound: CCN(CCCOc1ccc2c(Nc3cc(CC(=O)Nc4cccc(F)c4)[nH]n3)ncnc2c1)CCOP(=O)(O)O [barasertib]
In short: as §1

[2] = compound: CC[C@@H]1C(=O)N(C)c2cnc(Nc3ccc(C(=O)NC4CCN(C)CC4)cc3OC)nc2N1C1CCCC1
In short: as §1

volasertib = compound: CC[C@@H]1C(=O)N(C)c2cnc(Nc3ccc(C(=O)N[C@H]4CC[C@H](N5CCN(CC6CC6)CC5)CC4)cc3OC)nc2N1C(C)C [volasertib]
In short: as §1

[3] = compound: CCn1c(C(=O)N(C2CC2)C2CC2)cc2c3c(ncn3C)c(Nc3cc(C)n(C)n3)nc21
In short: as §1

[4] = compound: CCn1cc(-c2ccnc3[nH]c(-c4cccc(CN(C)C)c4)cc23)c(-c2ccc(NC(=O)N(C)C)cc2)n1
In short: as §1

[5] = compound: CN1CCC(CNc2ccc3ncc(-c4cccc(OC(F)(F)F)c4)n3n2)CC1
In short: as §1

saracatinib = compound: CN1CCN(CCOc2cc(OC3CCOCC3)c3c(Nc4c(Cl)ccc5c4OCO5)ncnc3c2)CC1 [saracatinib]
In short: as §1

sotrastaurin = compound: CN1CCN(c2nc(C3=C(c4c[nH]c5ccccc45)C(=O)NC3=O)c3ccccc3n2)CC1 [sotrastaurin]
In short: as §1

alvocidib = compound: CN1CC[C@H](c2c(O)cc(O)c3c(=O)cc(-c4ccccc4Cl)oc23)[C@H](O)C1 [alvocidib]
In short: as §1

Tubastatin A = compound: CN1CCc2c(c3ccccc3n2Cc2ccc(C(=O)NO)cc2)C1 [Tubastatin A]
In short: as §1

[6] = compound: CNC(=O)C1=CC=CC=C1NC2=NC(=NC=C2Cl)NC3=C(C=C(C=C3)N4CCOCC4)OC
In short: as §1

defactinib = compound: CNC(=O)c1ccc(Nc2ncc(C(F)(F)F)c(NCc3nccnc3N(C)S(C)(=O)=O)n2)cc1 [defactinib]
In short: as §1

[7] = compound: CNc1nc(-c2ccc3c(N)n[nH]c3c2)cc(N2C[C@@H](C(=O)NC3CCCCC3)CC[C@H]2C)n1
In short: as §1

encorafenib = compound: COC(=O)N[C@@H](C)CNc1nccc(-c2cn(C(C)C)nc2-c2cc(Cl)cc(NS(C)(=O)=O)c2F)n1 [encorafenib]
In short: as §1

[8] = compound: COC(=O)[C@H](CCSC)NC(=O)C1=C(C=C(C=C1)NC[C@H](CS)N)C2=CC=CC=C2
In short: as §1

alisertib = compound: COc1cc(Nc2ncc3c(n2)-c2ccc(Cl)cc2C(c2c(F)cccc2OC)=NC3)ccc1C(=O)O [alisertib]
In short: as §1

[9] = compound: COc1cc2nc(-c3cc(F)ccc3O)nc(N[C@@H]3CNC[C@H]3C(C)(C)O)c2cc1OC
In short: as §1

gefitinib = compound: COc1cc2ncnc(Nc3ccc(F)c(Cl)c3)c2cc1OCCCN1CCOCC1 [gefitinib]
In short: as §1

Measured: log2 fold change

RFC2 (UniProt P35250)
inactive: vemurafenib -0.043 | [1] 0.007 | barasertib 0.038 | [2] -0.095 | volasertib -0.09 | [3] 0.024 | [4] -0.068 | [5] 0.023 | saracatinib -0.005 | sotrastaurin 0.03 | alvocidib -0.025 | Tubastatin A -0.21 | [6] -0.012 | defactinib 0.023 | [7] -0.055 | encorafenib 0.042 | [8] 0.113 | alisertib 0.014 | [9] 0.005 | gefitinib 0.007

RHAG (UniProt Q02094)
Sequence of UniProt Q02094 (Q02094 whole entry, looked up): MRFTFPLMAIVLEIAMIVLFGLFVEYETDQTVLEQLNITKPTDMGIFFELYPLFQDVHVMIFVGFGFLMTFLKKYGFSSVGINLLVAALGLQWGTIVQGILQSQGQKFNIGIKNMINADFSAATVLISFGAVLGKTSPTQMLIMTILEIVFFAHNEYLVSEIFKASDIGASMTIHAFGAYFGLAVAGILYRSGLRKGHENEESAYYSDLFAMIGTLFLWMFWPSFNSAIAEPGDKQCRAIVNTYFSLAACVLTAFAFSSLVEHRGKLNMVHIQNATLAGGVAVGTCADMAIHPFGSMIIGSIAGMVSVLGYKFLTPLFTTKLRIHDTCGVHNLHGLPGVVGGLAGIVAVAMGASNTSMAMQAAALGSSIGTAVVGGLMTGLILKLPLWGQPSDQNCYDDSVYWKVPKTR
inactive: vemurafenib -0.032 | [1] -0.116 | barasertib 0.054 | [2] -0.16 | volasertib 0.053 | [3] -0.003 | [5] 0.121 | saracatinib 0.053 | sotrastaurin 0.029 | alvocidib -0.133 | Tubastatin A 0.031 | [6] 0.043 | defactinib -0.043 | [7] 0.037 | encorafenib 0.016 | [8] 0.02 | alisertib -0.004 | [9] 0.046 | gefitinib -0.051
active: [4] -0.413

RNF113A (UniProt O15541)
inactive: vemurafenib 0.021 | [1] -0.012 | barasertib -0.042 | [2] 0.04 | volasertib 0.009 | [3] -0.056 | [4] -0.021 | [5] 0.017 | saracatinib 0.031 | sotrastaurin -0.056 | alvocidib -0.062 | Tubastatin A 0.05 | [6] 0.014 | defactinib -0.013 | [7] 0.022 | encorafenib -0.019 | [8] -0.017 | alisertib -0.015 | [9] 0.015 | gefitinib 0.004

SDHC (UniProt Q99643)
Sequence of UniProt Q99643 (Q99643 whole entry, looked up): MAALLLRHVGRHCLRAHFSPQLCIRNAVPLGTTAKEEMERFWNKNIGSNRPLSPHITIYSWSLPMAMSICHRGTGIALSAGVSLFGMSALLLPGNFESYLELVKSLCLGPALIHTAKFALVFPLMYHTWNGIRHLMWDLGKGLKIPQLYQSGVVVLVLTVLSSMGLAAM
active: [4] -0.307
inactive: vemurafenib -0.035 | [1] -0.022 | barasertib 0.031 | [2] -0.089 | volasertib 0.044 | [3] 0.04 | [5] 0.156 | saracatinib 0.063 | sotrastaurin 0.062 | alvocidib -0.114 | Tubastatin A -0.056 | [6] 0.047 | defactinib 0.146 | [7] 0.097 | encorafenib 0.034 | [8] 0.055 | alisertib 0.018 | [9] -0.007 | gefitinib 0.011

SBF1 isoform 4 (UniProt O95248)
Sequence of UniProt O95248 (O95248 whole entry, looked up): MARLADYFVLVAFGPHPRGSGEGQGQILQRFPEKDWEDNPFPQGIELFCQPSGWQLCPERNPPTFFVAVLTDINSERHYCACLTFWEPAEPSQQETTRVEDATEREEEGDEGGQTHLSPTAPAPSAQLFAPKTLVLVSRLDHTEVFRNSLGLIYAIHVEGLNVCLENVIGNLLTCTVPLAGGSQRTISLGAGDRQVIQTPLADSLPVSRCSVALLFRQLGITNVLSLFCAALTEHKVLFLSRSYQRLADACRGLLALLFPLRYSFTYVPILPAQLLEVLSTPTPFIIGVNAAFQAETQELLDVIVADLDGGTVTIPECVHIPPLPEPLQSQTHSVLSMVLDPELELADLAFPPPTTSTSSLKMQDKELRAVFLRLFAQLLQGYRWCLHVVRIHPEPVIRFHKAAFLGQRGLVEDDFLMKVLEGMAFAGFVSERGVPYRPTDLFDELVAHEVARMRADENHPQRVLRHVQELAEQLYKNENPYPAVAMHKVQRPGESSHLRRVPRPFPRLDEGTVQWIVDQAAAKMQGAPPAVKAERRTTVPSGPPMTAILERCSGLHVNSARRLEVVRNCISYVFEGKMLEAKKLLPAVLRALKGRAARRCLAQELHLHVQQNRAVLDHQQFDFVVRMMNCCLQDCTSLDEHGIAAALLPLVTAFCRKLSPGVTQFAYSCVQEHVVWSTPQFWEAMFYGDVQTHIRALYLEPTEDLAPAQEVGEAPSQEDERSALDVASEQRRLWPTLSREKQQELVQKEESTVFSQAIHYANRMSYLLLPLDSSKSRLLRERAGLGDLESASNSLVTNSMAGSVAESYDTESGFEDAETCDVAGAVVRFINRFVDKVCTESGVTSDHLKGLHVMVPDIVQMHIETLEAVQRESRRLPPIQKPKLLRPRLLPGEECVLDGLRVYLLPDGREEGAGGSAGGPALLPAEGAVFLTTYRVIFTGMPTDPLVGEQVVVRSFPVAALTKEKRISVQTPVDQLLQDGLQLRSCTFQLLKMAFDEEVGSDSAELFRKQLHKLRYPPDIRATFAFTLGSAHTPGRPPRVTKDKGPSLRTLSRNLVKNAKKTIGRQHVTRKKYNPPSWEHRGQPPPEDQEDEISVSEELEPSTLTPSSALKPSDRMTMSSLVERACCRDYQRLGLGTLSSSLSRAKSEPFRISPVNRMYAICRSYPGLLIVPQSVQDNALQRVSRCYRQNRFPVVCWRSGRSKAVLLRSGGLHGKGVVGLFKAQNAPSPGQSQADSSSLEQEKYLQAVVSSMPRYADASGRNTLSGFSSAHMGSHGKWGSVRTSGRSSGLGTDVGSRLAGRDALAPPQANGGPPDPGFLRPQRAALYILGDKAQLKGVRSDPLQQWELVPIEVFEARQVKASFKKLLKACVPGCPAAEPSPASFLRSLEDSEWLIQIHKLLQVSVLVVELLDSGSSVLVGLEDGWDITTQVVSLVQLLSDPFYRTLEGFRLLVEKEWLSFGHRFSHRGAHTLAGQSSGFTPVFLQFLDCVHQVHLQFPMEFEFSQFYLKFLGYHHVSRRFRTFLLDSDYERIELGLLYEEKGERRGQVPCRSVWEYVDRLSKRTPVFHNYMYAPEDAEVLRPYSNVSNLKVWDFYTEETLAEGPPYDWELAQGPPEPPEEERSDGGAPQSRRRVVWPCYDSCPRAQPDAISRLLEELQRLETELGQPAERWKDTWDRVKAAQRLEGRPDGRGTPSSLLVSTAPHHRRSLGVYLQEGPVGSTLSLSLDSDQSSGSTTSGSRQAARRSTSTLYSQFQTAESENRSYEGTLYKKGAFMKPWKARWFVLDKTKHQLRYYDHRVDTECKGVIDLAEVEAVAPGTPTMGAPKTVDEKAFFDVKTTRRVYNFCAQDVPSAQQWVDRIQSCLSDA
inactive: vemurafenib 0.118 | [1] 0.012 | barasertib 0.033 | [2] 0.071 | volasertib -0.111 | [3] 0.014 | [4] -0.107 | [5] 0.029 | saracatinib 0.062 | sotrastaurin 0 | alvocidib 0.005 | Tubastatin A 0.074 | [6] -0.054 | defactinib 0.022 | [7] -0.099 | encorafenib -0.004 | [8] -0.009 | alisertib 0.238 | [9] 0.008 | gefitinib 0.062

SESN2 (UniProt P58004)
inactive: vemurafenib -0.008 | [1] 0.025 | barasertib 0.049 | [2] -0.103 | volasertib -0.066 | [3] 0.019 | [4] 0.02 | [5] -0.105 | saracatinib -0.043 | sotrastaurin 0.047 | alvocidib 0.028 | Tubastatin A -0.093 | [6] -0.028 | defactinib 0.039 | [7] 0.033 | encorafenib 0.038 | [8] -0.001 | alisertib -0.026 | [9] -0.045 | gefitinib -0.034

REEP5 (UniProt Q00765)
Sequence of UniProt Q00765 (Q00765 whole entry, looked up): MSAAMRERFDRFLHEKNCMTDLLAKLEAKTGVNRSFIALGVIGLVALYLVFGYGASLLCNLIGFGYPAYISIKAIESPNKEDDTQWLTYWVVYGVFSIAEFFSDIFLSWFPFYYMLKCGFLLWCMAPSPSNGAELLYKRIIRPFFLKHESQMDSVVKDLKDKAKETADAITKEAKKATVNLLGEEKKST
active: [8] 0.263
inactive: vemurafenib -0.008 | [1] -0.006 | barasertib -0.008 | [2] 0.073 | volasertib 0.023 | [3] 0.027 | [4] -0.051 | [5] 0.026 | saracatinib 0.017 | sotrastaurin -0.02 | alvocidib -0.054 | Tubastatin A -0.004 | [6] -0.056 | defactinib 0.04 | [7] 0.035 | encorafenib 0.001 | alisertib -0.009 | [9] 0.001 | gefitinib -0.092

RDX (UniProt P35241)
Sequence of UniProt P35241 (P35241 whole entry, looked up): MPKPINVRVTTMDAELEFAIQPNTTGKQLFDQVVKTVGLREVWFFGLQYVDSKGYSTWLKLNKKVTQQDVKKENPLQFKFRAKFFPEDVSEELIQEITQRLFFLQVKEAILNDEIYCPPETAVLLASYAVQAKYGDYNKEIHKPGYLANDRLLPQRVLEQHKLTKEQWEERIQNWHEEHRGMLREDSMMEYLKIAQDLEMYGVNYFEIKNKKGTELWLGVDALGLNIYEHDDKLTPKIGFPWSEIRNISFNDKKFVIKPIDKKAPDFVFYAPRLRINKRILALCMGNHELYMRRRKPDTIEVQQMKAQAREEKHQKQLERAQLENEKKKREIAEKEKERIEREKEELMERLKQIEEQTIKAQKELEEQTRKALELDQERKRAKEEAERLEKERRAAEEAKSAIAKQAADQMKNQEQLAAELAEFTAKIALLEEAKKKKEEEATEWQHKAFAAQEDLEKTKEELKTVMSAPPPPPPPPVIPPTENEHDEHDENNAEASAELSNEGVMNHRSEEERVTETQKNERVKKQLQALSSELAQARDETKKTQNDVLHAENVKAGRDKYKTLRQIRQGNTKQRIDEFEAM
inactive: vemurafenib 0 | [1] -0.008 | barasertib 0.003 | [2] 0.016 | volasertib 0.017 | [3] -0.018 | [5] -0.109 | saracatinib -0.018 | sotrastaurin -0.013 | alvocidib 0.116 | Tubastatin A 0.042 | [6] -0.002 | defactinib -0.009 | [7] 0.034 | encorafenib -0.047 | [8] -0.033 | alisertib -0.018 | [9] 0 | gefitinib 0.013
active: [4] 0.712

RIOK2 (UniProt Q9BVS4)
Sequence of UniProt Q9BVS4 (Q9BVS4 whole entry, looked up): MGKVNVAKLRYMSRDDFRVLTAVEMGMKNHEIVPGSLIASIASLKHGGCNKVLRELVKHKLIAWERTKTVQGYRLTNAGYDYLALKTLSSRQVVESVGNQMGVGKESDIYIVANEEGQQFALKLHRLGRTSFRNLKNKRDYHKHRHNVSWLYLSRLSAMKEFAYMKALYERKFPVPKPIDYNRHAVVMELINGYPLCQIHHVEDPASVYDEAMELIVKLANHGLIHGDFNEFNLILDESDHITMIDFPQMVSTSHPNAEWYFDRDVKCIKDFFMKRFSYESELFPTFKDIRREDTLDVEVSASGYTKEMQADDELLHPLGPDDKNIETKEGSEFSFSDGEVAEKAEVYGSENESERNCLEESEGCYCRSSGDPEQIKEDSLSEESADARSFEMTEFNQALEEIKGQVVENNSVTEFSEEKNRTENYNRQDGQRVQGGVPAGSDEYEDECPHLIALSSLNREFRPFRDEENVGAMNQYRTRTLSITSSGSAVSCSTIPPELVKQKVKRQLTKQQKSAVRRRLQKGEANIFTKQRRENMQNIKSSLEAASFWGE
active: [6] 0.438
inactive: vemurafenib -0.074 | [1] 0.006 | barasertib -0.053 | [2] 0.016 | volasertib -0.026 | [3] -0.03 | [4] -0.115 | [5] 0.066 | saracatinib -0.023 | sotrastaurin 0.04 | alvocidib -0.021 | Tubastatin A -0.098 | defactinib 0.105 | [7] 0.127 | encorafenib -0.025 | [8] 0.029 | alisertib -0.005 | [9] -0.051 | gefitinib -0.011

QRSL1 (UniProt Q9H0R6)
inactive: vemurafenib 0.134 | [1] 0.012 | barasertib 0.044 | [2] -0.004 | volasertib -0.057 | [3] 0.008 | [4] -0.178 | [5] -0.138 | saracatinib -0.056 | sotrastaurin 0.071 | alvocidib -0.028 | Tubastatin A -0.021 | [6] -0.012 | defactinib -0.068 | [7] -0.051 | encorafenib -0.015 | [8] -0.005 | alisertib 0.014 | [9] 0.014 | gefitinib -0.045

S100A11 (UniProt P31949)
Sequence of UniProt P31949 (P31949 whole entry, looked up): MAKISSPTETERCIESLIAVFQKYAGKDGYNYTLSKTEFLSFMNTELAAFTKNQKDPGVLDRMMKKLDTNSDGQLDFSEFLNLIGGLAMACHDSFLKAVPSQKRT
inactive: vemurafenib 0.005 | [1] -0.015 | barasertib 0.008 | [2] 0.037 | volasertib 0.098 | [3] 0.004 | [4] -0.008 | [5] -0.052 | saracatinib 0.023 | sotrastaurin -0.036 | alvocidib 0.085 | Tubastatin A 0.075 | [6] 0.029 | defactinib 0.059 | [7] -0.011 | encorafenib -0.021 | [8] 0.007 | alisertib 0.024 | [9] -0.01 | gefitinib -0.089

RRM1 (UniProt P23921)
Sequence of UniProt P23921 (P23921 whole entry, looked up): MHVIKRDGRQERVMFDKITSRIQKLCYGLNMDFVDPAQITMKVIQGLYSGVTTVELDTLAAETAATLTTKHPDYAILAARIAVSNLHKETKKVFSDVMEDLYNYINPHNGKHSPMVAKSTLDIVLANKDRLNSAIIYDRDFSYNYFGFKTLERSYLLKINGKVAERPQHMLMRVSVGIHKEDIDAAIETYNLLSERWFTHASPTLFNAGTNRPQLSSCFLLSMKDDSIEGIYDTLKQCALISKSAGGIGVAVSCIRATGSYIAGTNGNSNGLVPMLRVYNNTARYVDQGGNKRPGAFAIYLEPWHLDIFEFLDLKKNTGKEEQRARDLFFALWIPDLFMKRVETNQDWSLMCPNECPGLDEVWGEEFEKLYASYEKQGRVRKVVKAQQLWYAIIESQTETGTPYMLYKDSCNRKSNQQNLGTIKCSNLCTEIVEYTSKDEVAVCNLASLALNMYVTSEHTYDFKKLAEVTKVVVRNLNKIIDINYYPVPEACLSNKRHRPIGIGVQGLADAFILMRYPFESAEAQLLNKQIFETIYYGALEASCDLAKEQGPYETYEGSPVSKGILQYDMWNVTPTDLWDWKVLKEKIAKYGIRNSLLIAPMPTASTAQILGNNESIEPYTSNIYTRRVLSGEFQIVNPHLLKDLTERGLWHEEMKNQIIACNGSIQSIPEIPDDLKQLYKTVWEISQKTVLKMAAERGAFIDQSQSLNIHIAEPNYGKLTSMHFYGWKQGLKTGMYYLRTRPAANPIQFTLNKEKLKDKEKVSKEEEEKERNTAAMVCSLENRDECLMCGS
inactive: vemurafenib 0.023 | [1] 0.018 | barasertib 0.011 | [2] -0.065 | volasertib -0.063 | [3] 0.003 | [4] -0.045 | [5] -0.031 | saracatinib -0.02 | sotrastaurin -0.016 | alvocidib -0.004 | Tubastatin A -0.098 | [6] -0.007 | defactinib 0.022 | [7] -0.03 | encorafenib 0.005 | [8] 0.098 | alisertib 0.007 | [9] 0.007 | gefitinib -0.006

RPS26P11 (UniProt Q5JNZ5)
active: [4] -0.688
inactive: vemurafenib 0.012 | [1] -0.01 | barasertib -0.03 | [2] 0.041 | volasertib 0.017 | [3] 0.02 | [5] 0.224 | saracatinib 0.009 | sotrastaurin 0.05 | alvocidib -0.216 | Tubastatin A 0.038 | [6] -0.064 | defactinib 0.011 | [7] 0.02 | encorafenib 0.007 | [8] 0.006 | alisertib -0.006 | [9] -0.032 | gefitinib -0.056

RNF181 (UniProt Q9P0P0)
Sequence of UniProt Q9P0P0 (Q9P0P0 whole entry, looked up): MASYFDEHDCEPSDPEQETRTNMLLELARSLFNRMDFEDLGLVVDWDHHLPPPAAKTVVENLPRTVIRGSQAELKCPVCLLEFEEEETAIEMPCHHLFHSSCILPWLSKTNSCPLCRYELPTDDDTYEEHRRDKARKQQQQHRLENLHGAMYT
inactive: vemurafenib -0.06 | [1] 0.025 | barasertib 0.179 | [2] -0.036 | volasertib 0.004 | [3] 0.018 | [4] -0.013 | [5] -0.035 | saracatinib -0.03 | sotrastaurin -0.02 | alvocidib 0 | Tubastatin A 0.021 | [6] 0.037 | defactinib 0.044 | [7] -0.008 | encorafenib 0.029 | [8] -0.201 | alisertib -0.011 | [9] -0.004 | gefitinib -0.083

SEC61G (UniProt P60059)
Sequence of UniProt P60059 (P60059 whole entry, looked up): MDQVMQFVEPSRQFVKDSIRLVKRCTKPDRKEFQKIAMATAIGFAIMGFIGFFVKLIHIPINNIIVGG
inactive: vemurafenib 0.015 | [1] -0.079 | barasertib 0.175 | [2] 0.159 | volasertib 0.033 | [3] -0.067 | [4] -0.118 | [5] 0.405 | saracatinib -0.276 | sotrastaurin -0.184 | alvocidib -0.107 | Tubastatin A 0.063 | [6] 0.09 | defactinib 0.045 | [7] 0.137 | encorafenib -0.02 | [8] 0.067 | alisertib 0.053 | [9] 0.009 | gefitinib 0.036

SCAF1 (UniProt Q9H7N4)
inactive: vemurafenib 0.027 | [1] 0.093 | barasertib 0.079 | [2] 0.089 | volasertib -0.114 | [3] 0.05 | [4] -0.041 | [5] 0.008 | saracatinib 0.009 | sotrastaurin -0.029 | alvocidib 0.054 | Tubastatin A 0.034 | [6] -0.051 | defactinib 0.046 | [7] 0.051 | encorafenib -0.028 | [8] -0.066 | alisertib 0.128 | [9] -0.02 | gefitinib 0.129
